# Experimental data taken from PubChem BioAssay AID1851 (National Center for Advancing Translational Sciences (NCATS), 2009).
# Out of some 16,000 compounds screened, about 5,100 (32%) were called active. About 25% were inconclusive and are not listed. This is one part of the list. Unmarked numbers belong to inactive results. Calls follow the shape of the dose curve; as a rule, active = well fitted curve in the direction sought with a large enough effect; inconclusive = small, poorly fitted or top-dose-only effect, or effect the other way; inactive = no such curve, though single readings can be large or run the other way.
# Target: Cytochrome P450 3A4 (Homo sapiens) (UniProt P08684)
# Sequence (P08684 whole entry, looked up): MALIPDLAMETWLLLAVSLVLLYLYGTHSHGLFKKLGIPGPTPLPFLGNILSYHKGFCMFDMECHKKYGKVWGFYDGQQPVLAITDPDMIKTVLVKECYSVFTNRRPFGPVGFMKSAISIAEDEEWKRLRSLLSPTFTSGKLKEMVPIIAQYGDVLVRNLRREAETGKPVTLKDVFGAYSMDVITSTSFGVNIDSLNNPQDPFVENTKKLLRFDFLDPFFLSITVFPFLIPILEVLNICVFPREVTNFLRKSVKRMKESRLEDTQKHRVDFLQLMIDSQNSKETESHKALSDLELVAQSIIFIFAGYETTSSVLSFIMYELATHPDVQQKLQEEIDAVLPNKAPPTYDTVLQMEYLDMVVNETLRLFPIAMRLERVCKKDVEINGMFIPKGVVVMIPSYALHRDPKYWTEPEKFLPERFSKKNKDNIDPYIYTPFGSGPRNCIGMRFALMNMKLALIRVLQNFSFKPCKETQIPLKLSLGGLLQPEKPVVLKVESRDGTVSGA
# Assay: Cytochrome panel assay with activity outcomes
# Details: recombinant CYP, pro-luciferin dealkylation, luminescence, p450-cyp3a4; series mostly up to 57.1 µM; activity, negative = inhibition: at the top concentration
# % is scaled to controls: 0 for no effect and ±100 for the full control effect.
Structure (SMILES),"activity, negative = inhibition",AC50
O=C(CCn1c(=O)[nH]c2ccsc2c1=O)Nc1ccc(F)c(F)c1,10.8%,–
CCN(CC)S(=O)(=O)c1cc(C(=O)OC)ccc1Cl,9.82%,–
COc1cnc(-c2ccccc2)nc1Oc1cccc(C)c1,-66.9%,–
CCCCCCCCOC1OC(CO)C(O)C(O)C1NC(C)=O (centres undefined),-7.28%,–
COc1cc(C(=O)NCC(c2cccnc2)N2CCN(C)CC2)cc(OC)c1OC (centres undefined),-2.25%,–
CC[C@@]1([N+](=O)[O-])C[C@H]2C=C[C@@H]1C2,-4.49% [at 11.4 µM],–
c1cncc(-c2nccc(NCc3cccs3)n2)c1,–,1 µM (active)
COc1ccc(NC(=O)N2CCCC3(CCN(S(C)(=O)=O)CC3)C2)cc1,–,31.6 µM (active)
O=C(C1CCN(S(=O)(=O)c2cccc3nsnc23)CC1)N1CCCc2ccccc21,–,14.1 µM (active)
COC(=O)c1[nH]c2ccc(Br)cc2c1NC(=O)CN1CCN(C2CCCCC2)CC1,–,14.1 µM (active)
CCOC(=O)c1c(C)[nH]c(C)c1C(=O)COC(=O)c1cccc(S(=O)(=O)N(CC)CC)c1,–,0.316 µM (active)
Cc1cc(=O)oc(C)c1C(=O)NCCCN1CCN(c2ccc(F)cc2)CC1,-12.9%,–
O=C(CCc1ccc(S(=O)(=O)NC2CCCCC2)cc1)N(Cc1ccccc1)Cc1ccccc1,–,3.16 µM (active)
Fc1cccc(Cl)c1CSc1ncn[nH]1,–,4.47 µM (active)
CCOc1cc(CNc2ccc(OC)cc2)cc(Br)c1OCC(=O)NC(C)(C)C,–,15.8 µM (active)
COCCNC(=O)c1ccc2c(c1)nc(C)n2-c1cc(OC)c(OC)c(OC)c1,-9.78%,–
Cc1ccc(S(=O)(=O)NC(=O)NN2C[C@H]3CCC[C@@H]3C2)cc1,10.8% [at 25.6 µM],–
COc1cccc(NC(=O)CSc2nnc(CN3CCOCC3)n2C)c1,-19.6%,–
COCCn1c(=O)c(CCc2ccccc2)nc2cnc(Oc3cccc(Cl)c3)nc21,–,0.794 µM (active)
CC1=C(C(=O)O)N2C(=O)C(NC(=O)c3ccn(C)n3)C2SC1 (centres undefined),0.0496%,–
Cc1cc(C(=O)Nc2c(C)n(C)n(-c3ccccc3)c2=O)c2ccccc2n1,-18.9%,–
COC(=O)[C@@]1(Cc2ccc(F)cc2)[C@H]2c3cc(C(=O)N(C)C)n(Cc4ccc(Cl)c(C(F)(F)F)c4)c3C[C@H]2CN1C(=O)c1ccccc1,–,2 µM (active)
CN(Cc1ccco1)c1ncnc2ccc(-c3cccc(NS(C)(=O)=O)c3)cc12,–,5.01 µM (active)
COc1ccc(Oc2ncc3nc(-c4ccc(F)cc4)c(=O)n(C)c3n2)cc1,–,3.98 µM (active)

Structure (SMILES),"activity, negative = inhibition",AC50
COc1ccc(-c2cc(-c3cc(F)ccc3O)[nH]n2)cc1OC,–,20 µM (active)
c1ccc(C2CCC(N3CCC(N4CCCCC4)CC3)CC2)cc1 (centres undefined),-4.19% [at 2.29 µM],–
Cc1cc2ccccc2c(=O)n1CC(=O)NCC(=O)N1CCCC1,-2.71%,–
Oc1c(Br)cc(CN(Cc2cc(Br)c(O)c(Br)c2)C2CCCCC2)cc1Br,-9.71% [at 11.4 µM],–
COc1cccc(-c2nc(NC3CC3)c3ccccc3n2)c1,–,1.26 µM (active)
Cc1nc(S(=O)(=O)N2CCOCC2)c(C#N)c(C)c1Cl,-9.65%,–
O=c1c(-c2ccc(F)cc2)nc2cncnc2n1C1CC1,-29.9%,–
Cc1cc[n+](CC(=O)Nc2cc(C(F)(F)F)ccc2Cl)cc1,-3.03%,–
O=C(NCC1CCCO1)C(c1cccnc1)N(C(=O)Cc1cccs1)c1cccnc1 (centres undefined),-17.2% [at 2.29 µM],–
c1ccc(CSc2nnc([C@@H]3CCCN3)o2)cc1,-4.35% [at 11.4 µM],–
COc1ccc(Oc2ncc3nc(C)c(=O)n(C[C@H]4CCCO4)c3n2)cc1,–,3.98 µM (active)
COc1ccc(C(=O)N2CCC3(CCCN(C(=O)Nc4cccc(C#N)c4)C3)CC2)cc1,–,6.31 µM (active)
Cc1ccccc1-c1ccc2ncnc(N3CCN(C)CC3)c2c1,–,3.98 µM (active)
COC(=O)[C@@]1(Cc2ccccc2)[C@H]2c3cc(C(=O)N4CCCC4)n(Cc4ccc(C)o4)c3C[C@H]2CN1C(=O)c1ccccc1,–,2 µM (active)
CC(=O)NC1(c2cccc(F)c2)CCN(CC(=O)NC2CCCCC2)CC1,-27.6%,–
Cc1cccc(-n2c(=O)c3c(n4cnnc24)-c2ccccc2CC32CCCCC2)c1,-17.5% [at 2.29 µM],–
Cc1cc(NC(=O)c2ccccc2Cl)no1,-14.3%,–
Nc1ncnc2c1nc(-c1ccccc1)n2[C@H]1O[C@@H](CO)[C@@H](O)[C@H]1O,-3.38% [at 11.4 µM],–
CCN(CC)S(=O)(=O)N1CCC(C(=O)NCc2ccc(C)cc2)CC1,–,11.2 µM (active)
C[C@H]1/C=C\CC(=O)OC[C@H](C)C(=O)N2CCC[C@@H]2C(=O)OC1,-17.6% [at 11.4 µM],–
O=C(Nc1cc(C(=O)Nc2ccc(S(=O)(=O)O)cc2S(=O)(=O)O)cc(C(=O)Nc2ccc(S(=O)(=O)O)cc2S(=O)(=O)O)c1)Nc1cc(C(=O)Nc2ccc(S(=O)(=O)O)cc2S(=O)(=O)O)cc(C(=O)Nc2ccc(S(=O)(=O)O)cc2S(=O)(=O)O)c1,-3.85%,–
CCOc1ccc(N2C(=O)c3cccnc3C2=O)cc1,-13.3%,–
CCCCCCCCC(=O)N/N=C/c1cccc(Br)c1,-6.69% [at 11.4 µM],–
Cc1ccc(NC(=O)c2ccc(NCC3CCCO3)c([N+](=O)[O-])c2)cc1Cl (centres undefined),-6.83% [at 11.4 µM],–

Structure (SMILES),"activity, negative = inhibition",AC50
CC(C)NC[C@@H](O)COc1ccc(COCCOC(C)C)cc1,–,inactive
Cc1cc(C)c(C#N)c(Oc2ccc(F)cc2)n1,–,8.91 µM (active)
CCC1(O)c2ccccc2-c2ncccc21 (centres undefined),-21%,–
CCOC(=O)Cc1csc(NC(=O)c2ccc(S(=O)(=O)N3CCCCC3)cc2)n1,24.5%,–
CCOC(=O)c1sc(=N)n(-c2ccc(OC)cc2)c1C,–,7.08 µM (active)
[N-]=[N+]=NC[C@@H]1O[C@@H](n2cnc3c(N)ncnc32)[C@@H]2O[C@@H]21,-11.8% [at 11.4 µM],–
O=c1cnc2cnc(Oc3cccc(Cl)c3)nc2n1C1CC1,11.3%,–
COc1ccc(CC(=O)Nc2ccc(-c3nnc(-c4ccccc4)o3)cc2)cc1,7.9%,–
Cc1ccc(NC(=O)c2nnn(-c3cc(C)cc(C)c3)c2N)cc1,5.32% [at 2.29 µM],–
Cn1cccc1C(=O)N1CCC2(CC1)CCN(c1ccncc1)CC2,-27.5%,–
O=C(NCc1cccs1)C1CCN(S(=O)(=O)c2cccc3nsnc23)CC1,–,12.6 µM (active)
CCS(=O)(=O)N1CCC(C(=O)NCCCN2CCN(c3ccccc3F)CC2)CC1,-9.39%,–
O=C1C(C2=NC(C(=O)O)C3C(=O)N(c4ccc(Cl)cc4)C(=O)C23)=C(O)c2ccccc21 (centres undefined),16.7%,–
Cn1cccc1C(=O)N1CCC2(CC1)CN(c1ccncc1)C2,-15.8%,–
Nc1nc(Cl)cc(NCCO)n1,-4.92% [at 11.4 µM],–
CCCNS(=O)(=O)c1ccc(OCC(=O)OC)cc1,-2.12%,–
CCCCS(=O)(=O)NC1=NCN(Cc2ccco2)CN1,-13.9%,–
CCN1CC=C2C(C#N)=C(N)C(C#N)(C#N)[C@H](c3ccoc3)[C@H]2C1,–,11.2 µM (active)
CC(=O)NN1C(=O)c2ccc(Oc3ccc([N+](=O)[O-])cc3)cc2C1=O,1.67%,–
COc1ccc(CNc2ccnc(-c3cccnc3)n2)c(OC)c1,–,0.631 µM (active)
Cn1nc(C(F)(F)F)c(/C=N/OC(=O)c2ccccc2Cl)c1SCc1ccc(Cl)cc1,–,7.08 µM (active)
O=C(Nc1cccc2cccnc12)[C@@H]1[C@@H](C(=O)O)[C@H]2CC[C@@H]1O2,-18.7% [at 11.4 µM],–
COc1cccc(-c2nc(NCc3cccnc3)c3ccccc3n2)c1,–,2 µM (active)
O=C(NCc1cccnc1)C1COc2ccccc2O1 (centres undefined),–,5.01 µM (active)

Structure (SMILES),"activity, negative = inhibition",AC50
CC1CCC(NC(=O)CC(C)(C)Cc2nc3ccccc3c(=O)[nH]2)CC1 (centres undefined),13.9%,–
O=C1CC(c2cccs2)c2cc3c(cc2N1)OCO3 (centres undefined),–,7.08 µM (active)
Cc1ccc(S(=O)(=O)N2CCN(C(=O)C3COc4ccccc4O3)CC2)cc1C (centres undefined),–,11.2 µM (active)
CCn1nc(C(=O)Nc2ccccc2C)c(Cl)c1Cl,-3.65%,–
CN(C)Cc1c[nH]c2nc[nH]c(=O)c12,-2.68% [at 11.4 µM],–
Clc1ccc(-c2noc(CN3CCCCC3)n2)cc1,-11.9% [at 11.4 µM],–
CC1(C)CCCN(C(=O)N2c3ccccc3Sc3ccccc32)C1,-13% [at 2.29 µM],–
CC(C)COCC1CC2(CC(C)(c3csc(N)n3)OC2=O)C(=O)O1 (centres undefined),–,14.1 µM (active)
Cc1ccc(C(C(=O)NC2CCCCC2)N2CCN(C(=O)c3ccco3)CC2)cc1 (centres undefined),-19.6% [at 2.29 µM],–
C/C(CCN1CCCc2nc(C)c(C)cc21)=N\OC[C@@H](O)[C@@H]1O[C@@H]2OC(C)(C)O[C@@H]2[C@H]1O,-10.8% [at 11.4 µM],–
CC1(C)c2ssc(=S)c2-c2ccccc2N1C(=O)CSC1=NCCS1,–,1.78 µM (active)
Cc1cc(C)n(-c2cc(N3CCN(S(=O)(=O)c4ccc(C)c(C)c4)CC3)ccc2[N+](=O)[O-])n1,–,3.16 µM (active)
COc1ccc2[nH]cc(CCNc3ncnc4ccc(-c5ccccc5CN(C)C)cc34)c2c1,–,1.58 µM (active)
Cc1cc2nnc(SCCCCN3C(=O)c4ccccc4C3=O)n2c2ccccc12,–,6.31 µM (active)
CC[C@@H](CS(=O)(=O)O)[N+](=O)[O-],-18% [at 11.4 µM],–
O=C(N=NC(=O)c1ccc2c(O)n(C3CCCCC3)c(O)c2c1)c1cccnc1,–,11.2 µM (active)
CC(C)CC(C(=O)NCC1CCCO1)N(C(=O)Cn1nnc(-c2ccc(F)cc2)n1)c1cccc(C(F)(F)F)c1 (centres undefined),–,10 µM (active)
CC(C)c1ccc(CNc2cc(N3CCCC3)ccc2[N+](=O)[O-])cc1,-8.24% [at 2.29 µM],–
COc1ncc2nc(-c3cccs3)c(=O)n(-c3ccccc3)c2n1,-29.3%,–
CO[C@H]1C=CO[C@]2(C)Oc3c(C)c(O)c4c(O)c(c5c(c4c3C2=O)NC2(CCN(CC(C)C)CC2)N=5)=NC(=O)C(C)=CC=C[C@@H](C)[C@@H](O)[C@@H](C)[C@@H](O)[C@@H](C)[C@@H](OC(C)=O)[C@@H]1C,-16.2% [at 25.6 µM],–
CC(C)(C)c1ccccc1OCCN1CCCC1,-16.4%,–
CN1CCCN(C)C1c1cc([N+](=O)[O-])ccc1O,-5.36% [at 11.4 µM],–
